Sampled rows, rich in hits. Any-hit rate of the full collection: about 22%.
CYP2C19 activ = human CYP2C19 activators, primary screen, biochemical, luminescence; Cytochrome P450 2C19 (Homo sapiens), P33261; 96,000 tested, under 10 active; recombinant CYP2C19, luciferin-H EGE luminescence; active compounds read high; 0 = fully inhibited enzyme, 1 = untreated enzyme; activation factor at 5 µM;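 active means activation factor of at least 2 at 5 µM in the primary screen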
CYP2C9 activ = human CYP2C9 activators, primary screen, biochemical, luminescence | recombinant CYP2C9, luciferin-H conversion; active compounds read high; factor 1 = untreated enzyme, 0 = blocked | activation factor at 5 µM | actives 1.4% (n = 96,000);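 active means activation factor of 2 or more for CYP2C9 at a 5 µM dose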
Target sequence (P11712 whole entry, looked up): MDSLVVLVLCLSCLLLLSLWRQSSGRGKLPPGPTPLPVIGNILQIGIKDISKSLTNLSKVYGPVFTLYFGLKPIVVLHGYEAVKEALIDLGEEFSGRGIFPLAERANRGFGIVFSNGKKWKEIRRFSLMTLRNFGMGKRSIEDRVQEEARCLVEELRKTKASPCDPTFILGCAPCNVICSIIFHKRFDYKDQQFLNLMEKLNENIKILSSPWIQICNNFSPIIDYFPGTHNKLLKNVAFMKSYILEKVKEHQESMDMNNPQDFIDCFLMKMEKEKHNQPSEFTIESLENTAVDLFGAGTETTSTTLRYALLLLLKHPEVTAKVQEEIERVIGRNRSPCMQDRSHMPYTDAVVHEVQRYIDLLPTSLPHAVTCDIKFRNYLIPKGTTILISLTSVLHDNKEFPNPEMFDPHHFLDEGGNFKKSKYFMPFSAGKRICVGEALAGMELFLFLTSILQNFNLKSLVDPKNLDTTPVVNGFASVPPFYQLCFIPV
CYP2C9 inh = blockers of cytochrome P450 2C9 activity – biochemical, luminescence, ADME assay, primary screen; P11712; CYP2C9 Supersomes, luciferin-H conversion; inhibition, % at 5 µM; actives 20% (n = 96,000);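 active means blocking of liver enzyme CYP2C9 beyond about 50% at 5 µM, limit read from the data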
CYP2C19 inhib = blockers of cytochrome P450 2C19 activity – biochemical, luminescence, ADME assay, primary screen; P33261; CYP2C19 Supersomes, luciferin-H EGE luminescence, 30 min; inhibition, % at 5 µM; actives 21% (n = 96,000);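 active means CYP2C19 inhibition above a set limit at 5 µM in the primary screen, cut at about 50% in these data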
E-sel TNF inh = E-selectin induction blockers in HUVEC – imaging, immunofluorescence, high content, primary screen; HUVEC TNFa-induced E-selectin immunofluorescence; inhibition, % at 2 µM; actives 0.71% (n = 120,000);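 active means inhibition above the batch mean plus 3 SD, and confirmed as a hit on visual image review, cut at about 43% in these data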
cytoskel mod = modifiers of F-actin cytoskeleton organization, primary screen, imaging, HUVEC, phalloidin staining, high-content imaging. HUVEC TNFa F-actin phalloidin imaging. actives 0.18% (n = 91,000). inhibition, % at 2 µM;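 active means inhibition above the batch mean plus 3 SD and confirmed as a hit by visual image inspection, cut at about 30% in these data, passing the limit was not always enough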
Each line names hits and unclear results; the compound was inactive in the other large screens.

COc1ccc(C(=O)n2ccc(C)n2)cc1Br	CYP2C19 inhib 57
CC(C)C(c1nnnn1C1CCCC1)N1CCCCC1 (stereo not drawn)	none
COc1ccc2[nH]c(=O)c(CN(Cc3ccc(C)cc3)Cc3nnnn3CC3CCCO3)cc2c1 (stereo not drawn)	CYP2C9 inh 84, CYP2C19 inhib 60
COC(=O)c1c[nH]n2c(=O)c(Cc3ccc(F)cc3Cl)c(C)nc12	CYP2C9 inh 71
COc1cccc(/C=N/N2CCN(c3ccccc3OC)CC2)c1	none
COC(=O)c1ccc(N2CCCCC2)c(N)c1	none (no result: CYP2C19 activ, CYP2C9 activ, CYP2C9 inh, CYP2C19 inhib, cytoskel mod)
O=C(c1ccccc1)c1ccc2nc[nH]c2c1	CYP2C19 inhib 57
CC(=O)N1c2c(cc(Br)cc2S(=O)(=O)NCc2ccc3c(c2)OCO3)CC1C (stereo not drawn)	CYP2C19 inhib 86 (no result: cytoskel mod)
CC1(C)Cc2c(cnn2-c2ccccc2)C(=O)/C1=N\NC(=O)c1ccncc1	none (no result: CYP2C19 activ, CYP2C9 activ, CYP2C9 inh, CYP2C19 inhib)
O=C(CN1C(=O)CCSc2ccccc21)Nc1ccc(F)cc1	CYP2C9 inh 80, CYP2C19 inhib 95 (no result: cytoskel mod)
CC(=O)c1ccc(NC2c3ncccc3C(=O)N2Cc2ccc(F)cc2)cc1 (stereo not drawn)	CYP2C19 inhib 76 (no result: E-sel TNF inh, cytoskel mod)
Cc1ccc(C(C(=O)NCc2ccc(F)cc2)N(C(=O)c2csnn2)C2CC2)o1 (stereo not drawn)	none
CCCCn1c(NCc2ccccc2NS(=O)(=O)c2ccc(C)cc2)nc2ccccc21	CYP2C9 inh 50
COC(=O)c1cc(OC)c(OC)cc1NC(=O)C(C)Sc1ccc(C)cc1 (stereo not drawn)	none
Cc1oc2c(C)c3oc(=O)c4c(c3cc2c1C)CCCC4	CYP2C9 inh 50, CYP2C19 inhib 96 (no result: E-sel TNF inh)
COCCCNC(=O)CS(=O)Cc1nc(-c2ccccc2C)oc1C (stereo not drawn)	none
COc1ccc(C2CC(=O)N3CN(c4ccc(C)c(Cl)c4)CSC3=C2C#N)cc1OC (stereo not drawn)	CYP2C9 inh 96
COC(=O)c1ccsc1NC(=O)C1COc2ccccc2O1 (stereo not drawn)	none
NC(=O)C1(N2CCCCC2)CCN(C(=O)Nc2ccccc2C(F)(F)F)CC1	none (no result: CYP2C19 activ, CYP2C9 activ, CYP2C9 inh, CYP2C19 inhib)
CC(=O)NC(CCS(C)(=O)=O)C(=O)Nc1cccc2ccccc12 (stereo not drawn)	CYP2C9 inh 54 (no result: E-sel TNF inh)
COc1ccc(S(=O)(=O)N2CCN(S(=O)(=O)c3ccc4c(c3)OCCO4)CC2)cc1	none
CCCCCn1c(=O)[nH]c2cc(C(=O)NCc3ccco3)ccc2c1=O	none
CCCCn1nnnc1SCC(=O)c1cc(Cl)ccc1OC	CYP2C9 activ 2, CYP2C19 inhib 74.5
Cc1ccc2c(c1)c(CC(=O)Nc1ccc(F)cc1)c(C(=O)O)n2C	CYP2C9 inh 65 (no result: cytoskel mod)
c1ccc2[nH]c(CSc3nccs3)nc2c1	none (no result: CYP2C19 activ, CYP2C9 activ, CYP2C9 inh, CYP2C19 inhib, cytoskel mod)
COc1cccc(N2CCN(C(=O)c3ccc(N4C(=O)NC5CC4(C)Oc4ccccc45)cc3)CC2)c1 (stereo not drawn)	none (no result: E-sel TNF inh)
O=C(NCCc1ccccn1)C1CCN(S(=O)(=O)c2ccc(Cl)cc2)CC1	none (no result: CYP2C19 activ, CYP2C9 activ, CYP2C9 inh, CYP2C19 inhib, cytoskel mod)
Cc1noc(C)c1CSc1nc2ccccc2c(=O)n1-c1ccc(Cl)cc1	CYP2C9 inh 96, CYP2C19 inhib 71
O=C(CNc1ccccc1)Nc1ccc(F)cc1	CYP2C19 inhib 55.5
Cc1cccc(C(C)Nc2ccc([N+](=O)[O-])cn2)c1 (stereo not drawn)	CYP2C9 inh 75
Cc1cc(C)nc(-n2nc(C)cc2Nc2ccccc2)n1	none
O=C(O)CCc1nc(-c2ccccc2Cl)no1	none
COc1cc(-c2cc(N)n(S(=O)(=O)c3ccc(F)cc3)n2)cc(OC)c1OC	CYP2C9 inh 82, CYP2C19 inhib 79
CCCOc1ccc(NC(=O)CC2C(=O)N(CC)C(=S)N2CCCN2CCN(Cc3ccccc3)CC2)cc1 (stereo not drawn)	none (no result: CYP2C19 activ, CYP2C9 activ, CYP2C9 inh, CYP2C19 inhib, cytoskel mod)
COc1ccc(C)cc1S(=O)(=O)Nc1ccccc1	none
OCc1nc2ccccc2n1CCCOc1ccccc1	CYP2C19 inhib 53 (no result: E-sel TNF inh, cytoskel mod)
CCOc1ccc(C(=O)N/N=C(\c2ccccc2)c2ccccn2)cc1	none
Cc1nnc(SCC(=O)Nc2nsc(-c3ccccc3)n2)s1	none (no result: cytoskel mod)
c1ccc(CCNc2ccc3nncn3n2)cc1	CYP2C19 inhib 64 (no result: cytoskel mod)
O=C(NCc1ccc2c(c1)OCO2)c1cc2ccccc2oc1=O	none (no result: CYP2C19 activ, CYP2C9 activ, CYP2C9 inh, CYP2C19 inhib)
CC(=O)Nc1ccc(S(=O)(=O)N2CCN(Cc3ccncc3)CC2)cc1	CYP2C9 inh 54, CYP2C19 inhib 95
CC(C)CCn1c(Cl)nc2c1c(=O)n(C)c(=O)n2C	CYP2C19 inhib 55 (no result: E-sel TNF inh)
Cc1cc(NC(=O)c2cccc(S(=O)(=O)N3CCCCCC3)c2)n(-c2ccccn2)n1	none (no result: E-sel TNF inh)
Cc1ccccc1N(CC(=O)N/N=C/c1ccc(Cl)cc1)C(=O)c1ccccc1	CYP2C9 inh 98, CYP2C19 inhib 68
COc1cccc(N=c2oc3ccccc3cc2-c2nc3ccccc3[nH]2)c1	none
COCCNC(=O)CN1CCC(NC(=O)C(C)(C)C)CC1	none
COc1ccc(C)cc1-n1nnnc1SCC(=O)Nc1cccnc1Cl	E-sel TNF inh 78 (no result: CYP2C19 activ, CYP2C9 activ, CYP2C9 inh, CYP2C19 inhib, cytoskel mod)
Cn1cnnc1SCC(=O)c1ccc2c(c1)OCO2	none
Cc1ccc(C(=O)Oc2coc(CSc3nnc(NC(=O)c4cccs4)s3)cc2=O)cc1	none (no result: CYP2C19 activ, CYP2C9 activ, CYP2C9 inh, CYP2C19 inhib, cytoskel mod)
CCc1ccc(CC2S/C(=C(\C#N)C(C)=O)NC2=O)cc1 (stereo not drawn)	CYP2C9 inh 78, E-sel TNF inh 50
CCN(CC)S(=O)(=O)c1ccc2c(c1)nc(SCC(=O)NC1CC1)n2-c1ccccc1OC	CYP2C9 inh 75 (no result: cytoskel mod)
O=C(Nc1ccc(N2CCOCC2)c(F)c1)c1ccncc1	CYP2C9 inh 65, CYP2C19 inhib 52
CC1CCCN(CCC(=O)Nc2ccc3c(c2)CCC3)C1 (stereo not drawn)	none (no result: CYP2C19 activ, CYP2C9 activ, CYP2C9 inh, CYP2C19 inhib)
COCc1nc2ccccc2n1CCOc1ccccc1OC	CYP2C19 inhib 60
COc1ccc(C(=O)NCc2cccnc2)cc1	none (no result: CYP2C19 activ, CYP2C9 activ, CYP2C9 inh, CYP2C19 inhib)

High-throughput results as filed in PubChem.
